Only some compounds are listed: those with a hit (about 11% of all), similar ones and a draw of the others.
PNC assembly inh: High Content Assay for Compounds that inhibit the Assembly of the Perinucleolar Compartment | activity change (PNC), negative = inhibition, % at 10 µM | PC3M PTB-GFP, PNC prevalence imaging, 16 h; active compounds read low | 140,000 compounds, 3.1% hits;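 active = readout at or below -70, meaning at least 70% loss of cells showing the perinucleolar compartment, a nuclear body marking cancer cells; inconclusive = readout between -30 and a set limit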
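PC3M cells stably expressing PTB-GFP, 750–1000 cells/well, treated 16 h at 37 °C with compound (23 nl of library stock), in duplicate. After paraformaldehyde fixation and Hoechst stain, imaged at 20x; PNC prevalence scored by image analysis.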
HPGD inh: qHTS Assay for Inhibitors of HPGD (15-Hydroxyprostaglandin Dehydrogenase); 15-hydroxyprostaglandin dehydrogenase [NAD(+)] (Homo sapiens), P15428; purified HPGD, NADH fluorescence kinetic, PGE2 substrate; Potency, µM, hits mostly inhibitors; 150,000 compounds, 4.3% hits
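NADH formation kinetics: reaction with 30 uM PGE2 and 1 mM NAD+ (final), 20 nM enzyme, Tris-HCl pH 8 with Tween 20, after 15 min compound preincubation at room temperature. Fluorescence change, last versus first of five reads.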
JMJD2E inh: qHTS Assay for Inhibitors of Human Jumonji Domain Containing 2E (JMJD2E) | 230,000 compounds, 1.6% hits | JMJD2E catalytic domain, FDH-coupled NADH fluorescence (FDH is formaldehyde dehydrogenase) | Potency, µM (titrated, usually from 57.1 µM), actives largely listed as inhibitors; note: nearly all actives have a fitted effect of over 50% in size
ALDH1A1 block: qHTS Assay for Inhibitors of Aldehyde Dehydrogenase 1 (ALDH1A1) | Aldehyde dehydrogenase 1A1 (Homo sapiens), P00352 | Purified ALDH1A1, NADH fluorescence, propionaldehyde substrate | Potency, µM (top dose mostly 75.3 µM), most hits filed as inhibitors | 220,000 compounds, 7.3% hits | AID 1030, 2008
Target sequence (P00352 whole entry, looked up): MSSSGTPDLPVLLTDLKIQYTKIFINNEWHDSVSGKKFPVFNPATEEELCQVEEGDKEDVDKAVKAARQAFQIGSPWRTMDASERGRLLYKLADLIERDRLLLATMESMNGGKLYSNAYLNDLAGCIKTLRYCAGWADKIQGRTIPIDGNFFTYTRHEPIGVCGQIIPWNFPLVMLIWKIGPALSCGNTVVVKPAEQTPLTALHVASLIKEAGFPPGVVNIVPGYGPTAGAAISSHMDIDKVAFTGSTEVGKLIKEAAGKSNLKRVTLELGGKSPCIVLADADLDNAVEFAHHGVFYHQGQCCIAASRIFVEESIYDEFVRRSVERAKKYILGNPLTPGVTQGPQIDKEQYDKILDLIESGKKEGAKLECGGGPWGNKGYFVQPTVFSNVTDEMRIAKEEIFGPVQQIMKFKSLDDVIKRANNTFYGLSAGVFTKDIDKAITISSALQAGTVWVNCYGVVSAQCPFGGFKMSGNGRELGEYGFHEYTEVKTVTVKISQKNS
A number is an active result; i = inactive; ? = inconclusive; nt = no result shown; [ ] = remark or other dose. Unless noted, calls come from the whole dose curve; as a rule, active = well fitted inhibition curve with a large enough effect (not every such curve was filed as active); inconclusive = small, poorly fitted or top-dose-only effect, or another doubt; inactive = no such curve, though single readings can be large or run the other way.

SMILES	PNC assembly inh	HPGD inh	JMJD2E inh	ALDH1A1 block
COC(=O)[C@@]1(Cc2ccccc2)[C@H]2c3cc(C(=O)N(C)C)n(Cc4ccccc4)c3C[C@H]2CN1C(=O)c1ccccc1	nt	i	i	i
Cc1cccc(Nc2nc3c(S(=O)(=O)c4ccccc4)nnn3c3ccccc23)c1	-90	?	?	?
COc1ccc(C(=O)N/N=C/c2cc3ccccc3[nH]c2=S)cc1	i	1.26µM	?	1.41µM
O=S(=O)(NC1CCCC1)c1ccc(Br)s1	i	25µM	i	i
O=C(NCc1ccco1)c1ccccc1-c1ccccc1	i	i	i	i
Cc1nc2nc(SCC(=O)O)nn2c(C)c1Cc1ccccc1Cl	nt	nt	i	i
CCNc1c([N+](=O)[O-])c(=O)oc2ccccc12	nt	nt	i	18µM
Cc1nc2c(OCc3ccccc3)cccn2c1CC#N	nt	i	i	i
Cc1c(NS(=O)(=O)c2ccc3c(c2)OCCO3)cccc1-c1nc2cccnc2s1	?	i	?	16µM
CC1(CC(=O)N/N=C/c2cc([N+](=O)[O-])c(O)cc2O)OCCO1	nt	nt	16µM	?
Cc1nnc(SC(C)C(=O)Nc2ccc3c(c2)OCCO3)s1 (configuration not stated)	i	i	i	i
O=C(Nc1ccc(N2CCN(C(=O)c3ccccc3F)CC2)cc1)c1ncn[nH]1	nt	nt	?	i
Cc1ccc(COn2c(-c3ccc(Cl)cc3Cl)nc3ncccc32)cc1	i	i	i	18µM
O=C(CSc1nnc(-c2cccs2)o1)N1CCOCC1	i	i	i	i
CC1CN(Cc2ccccc2)C(C)CC1O (configuration not stated)	nt	nt	i	i
COCCNC(=S)c1ccc(Br)cc1	nt	nt	i	8.9µM
O=C(CSCc1ccccc1)Nc1ccc2c(c1)OCO2	i	i	i	i
O=C(NC(=S)N1CCOCC1)c1cc2ccccc2o1	nt	nt	i	25µM
COc1ccc(NC(=O)CN(C)CC(=O)Nc2cccc(S(=O)(=O)N(C)c3ccccc3)c2)cc1	nt	nt	i	i
CCOc1ccc(S(=O)(=O)Nc2ccccn2)c2ccccc12	i	?	i	?
Cc1ccc(C2c3c(oc4cc(C)c(C)cc4c3=O)C(=O)N2CCCN2CCOCC2)cc1 (configuration not stated)	i	i	i	11µM
CCOc1cc([N+](=O)[O-])cc(/C=C2/NC(=O)N(Cc3ccccc3F)C2=O)c1O	nt	nt	i	2.2µM
CC(C)CCNC(=O)CCc1nnc(COc2ccccc2)o1	nt	nt	i	i
CCSc1nc2c(c(-c3ccc(C)o3)c1C#N)CCCC2	-100.0	?	?	?
CCC(Oc1ccccc1)C(=O)Nc1nnc(C(F)(F)F)s1 (configuration not stated)	?	i	i	i
SMILES	PNC assembly inh	HPGD inh	JMJD2E inh	ALDH1A1 block
COc1ncc2nc(CCc3ccccc3)c(=O)n(CCC#N)c2n1	nt	i	nt	?
CC1CCCC(C)N1C(=O)COc1ccc(F)cc1 (configuration not stated)	nt	nt	i	i
O=C(NCc1nc2ccccc2[nH]1)c1ccco1	-98	i	i	i
COc1ccc(CCn2c(C)cc(C(=O)CCl)c2C)cc1OC	nt	nt	i	0.11µM
O=C(Oc1ccc([N+](=O)[O-])cc1)c1cncc(Br)c1	?	?	i	i
COc1ccc(CCN2C(=O)CC(Cc3ccccc3)C2=O)cc1OC (configuration not stated)	nt	nt	i	nt
Cc1noc(C)c1C(=O)N1CCC2(CCCN(c3ccncc3)C2)CC1	nt	i	nt	i
CCC(Sc1nc2cc3c(cc2c(=O)n1Cc1ccco1)OCO3)C(=O)NCCOC (configuration not stated)	i	i	i	2.24µM
COc1ccc(S(=O)(=O)N(C(=O)c2ccco2)c2cc3sc(=O)oc3c3ccccc23)cc1	?	?	12.6µM	25.1µM
Brc1cc2[nH]cnc2c2ccccc12	i	22µM	i	14µM
CCN(CC)C(=O)c1sc(NC(=O)c2ccc(C)c([N+](=O)[O-])c2)c(C#N)c1C	?	28.2µM	i	i
Cn1cccc1CC(=O)NNC(=S)Nc1ccccc1Cl	i	11.2µM	i	?
CCOC(=O)c1cnn(-c2ncnc3c2oc2ccccc23)c1N	i	i	i	i
O=C(c1oc2ccccc2c1CSCc1ccccc1)N1CCN(c2ncccn2)CC1	i	i	i	13µM
Cc1ccc(S(=O)(=O)N(C)CC(=O)OCC(=O)NC(c2ccccc2)c2ccccc2)cc1	i	i	i	?
CCC(=O)NCc1cc(-c2nn(C)c(=O)c3ccccc23)ccc1C	i	i	i	i
OC1(c2cccnc2)CCN(Cc2nnnn2Cc2ccccc2)CC1	nt	nt	i	16µM
CCOC(=O)SC1=N/C(=C\c2ccc(N(C)C)cc2)C(=O)S1	i	i	i	5µM
O=C(O)C(Cl)(c1ccccc1)c1ccccc1	nt	i	nt	i[13.5 µM]
O=c1[nH]c(SCc2nc3c(cnn3-c3ccccc3)c(=O)[nH]2)nc2ccccc12	-108	0.79µM	i	?
O=C(c1ccc(S(=O)(=O)N2CCc3ccccc3C2)cc1)N1CCCCC1	nt	nt	i	i
CCCCc1ccc(NC(=O)C(C)CC)cc1 (configuration not stated)	nt	nt	i	i
O=C1OCC/C1=C\OCCCO/C=C1\CCOC1=O	nt	nt	i	nt
COC(=O)[C@@H](O)CC[C@@H](C)Cc1c(OC)c(OC)c(C)c(OC)c1OC	nt	i	i	i
O=C(NC(O)C(=O)c1cccs1)c1cccnc1 (configuration not stated)	?	i	i	10µM
SMILES	PNC assembly inh	HPGD inh	JMJD2E inh	ALDH1A1 block
COc1cccc(C2/C(=C(\O)c3ccc4c(c3)OCO4)C(=O)C(=O)N2CCN(C)C)c1OC (configuration not stated)	i	i	?	22µM
Cc1c(C(=O)OCC(C)C)[nH]c2c1C(=O)CC(c1ccco1)C2 (configuration not stated)	-88	i	i	11µM
Cc1ccc(-n2c(N)c(C(=O)N3CCCCC3)sc2=S)cc1	?	10µM	i	10µM
COc1cccc(Cn2nnc3c(=O)[nH]c(C4CCCN(C(=O)c5ccccc5Cl)C4)nc32)c1 (configuration not stated)	?	14µM	i	7.9µM
Cc1ccc(C(=O)N2CC(C)OC(C)C2)c(Cl)c1 (configuration not stated)	i	16µM	i	?
COc1cccc(/C=N/NC(=O)NC2CCCCC2)c1O	nt	nt	22µM	nt
O=C(N/N=C/c1cnc(N2CCCCC2)s1)c1ccc(Cl)cc1	nt	nt	i	i
O=C(CSc1nc2ncccc2[nH]1)c1ccc(F)cc1	i	i	i	?
O=C(Nc1nnc(SCC(=O)N2CCOCC2)s1)c1ccccc1Cl	i	?	i	22µM
O=C(c1ccccc1)N1CCN(c2ncnc3c2cnn3-c2ccccc2)CC1	i	i	i	?
Cc1[nH][nH]c(=O)c1C(c1c(C)[nH][nH]c1=O)c1cn(Cc2ccc(F)cc2)c2ccccc12	i	i	?	1.41µM
c1ccc(Cc2nnc3sc(-c4ccncc4)nn23)cc1	?	11µM	i	7.9µM
Cn1c(SCc2cccc3ccccc23)nnc1-c1ccco1	i	?	i	?
COCCCNC(=O)c1ccc(N(C)S(=O)(=O)c2ccc(OC)cc2)cc1	?	1.1µM	i	i
COc1ccc(CCNc2oc(-c3ccco3)nc2C#N)cc1	-100	?	?	?
O=C(CSC1=NC2(CCCCC2)N=C1c1ccccc1)Nc1ccc2c(c1)OCCO2	i	i	i	i

Assay outcomes deposited in PubChem BioAssay by National Center for Advancing Translational Sciences (NCATS).
